Test results published in PubChem BioAssay (NCATS).
“And” between values parts separate entries of the source, which are not always exact repeats. Identical values can stand only once. Records with an inconclusive call do not appear. Values without a mark were called inactive. The source made the active and inactive calls. Calls follow the shape of the dose curve; as a rule, active = well fitted cell-killing curve with a large enough effect; inconclusive = small, poorly fitted or top-dose-only effect; inactive = no such curve, though single readings can be large or run the other way.

Experiment: qHTS of pediatric cancer cell lines to identify multiple opportunities for drug repurposing: Primary screen for SK-N-SH cells (AID 1347098); also: nearly all actives have a fitted effect of over 65% in size
Details: SK-N-SH viability, CellTiter-Glo luminescence, 48 h; series mostly up to 57 µM; activity change, negative = cytotoxic: at the top concentration
Excerpt: Drug repurposing or repositioning has been offered as a strategy for drug development in oncology programs. This approach has special potential for childhood cancers and other rare or orphan diseases, where the expected return on new drug development has been a disincentive to pharmaceuticals.
In this project we exploit the poly-pharmacology of drugs to discover new indications via phenotypic screening of a panel of 19 well-characterized cell lines derived from solid tumors seen in children and adolescents. The goal is to identify approved drugs with previously unrecognized anticancer properties that has the potential to reveal new mechanisms and biological processes involved in carcinogenesis or drug resistance. We employed a titration-based paradigm (quantitative high-throughput screening or qHTS), where all compounds were tested at multiple concentrations for their effect on cell viability. Concentration-response curves (CRCs) were derived directly from the primary screen, and both potency and efficacy values were used to identify compounds with robust bioactivity profiles. We screened the NIH Chemical Genomics Center (NCGC) Pharmaceutical Collection (NPC) and Mechanism Interrogation Plate (MIPE) small molecule collections of approved and investigational compounds against these cell lines; and measured metabolically active cells after 48 hours of compound treatment as a proxy for cell viability.
Assay Submitter: Nathalia J. Martinez, National Center for Advancing Translational Sciences, National Institutes of Health, Rockville, MD, USA; email: natalia.martinez@nih.gov
[1] Shen, M et al. Quantitative high-throughput phenotypic screening of pediatric cancer cell lines identifies multiple opportunities for drug repurposing. Oncotarget 2017 Dec 19;9(4):4758-4772. PMID 29435139.
The cells were obtained from University of North Carolina (UNC), Pediatric Preclinical Testing Program (PPT), and Coriell Institute (CI).
qHTS cell viability assay:
Cells were assayed in growth media at a density of 500-1,000 cells/well. Five microliters of cells were dispensed into 1,536-well, white, solid-bottom, TC-treated plates (Greiner Bio One) using a multidrop dispenser and incubated at 37 degrees C, 5% CO2, under a humidified atmosphere for 5 hours. Twenty-three nanoliters of compounds and controls (neutral control DMSO or positive control bortezomib at final concentration of 2.3 µM) were subsequently transferred by Kalypsys pintool. For primary screens, the MIPE collection was tested at 11-point dilutions (final concentrations range from 0.78 nM to 46 µM) and the NPC collection at 8-point dilutions (final concentrations range from 0.59 nM to 46 µM). Compounds tested in follow-up screens were assayed at 11-point dilutions. Cells were incubated for 48 hours, followed by addition of 3 µL of CellTiter-Glo (Promega). After a 15 min incubation at room temperature, samples were analyzed for luminescence intensity using a ViewLux High-throughput CCD imager equipped with clear filters.
% is scaled to controls: 0 for no effect and ±100 for the full control effect; potency is read from the fitted curve at half-maximal effect.

SMILES	activity change, negative = cytotoxic	Potency
NC(=O)c1ccc(I)c([N+](=O)[O-])c1	29.1%	–
Clc1ccc(Nc2nnc(Cc3ccncc3)c3ccccc23)cc1	–	21.7 µM (active)
COc1ccc([C@@H]2CC(=O)c3c(O)cc(O[C@@H]4O[C@H](CO[C@@H]5O[C@@H](C)[C@H](O)[C@@H](O)[C@@H]5O)[C@@H](O)[C@H](O)[C@@H]4O)cc3O2)cc1O	21.5%	–
CCCC(CCC)C(=O)O	2.1%	–
CC(C)(C)NCC(O)c1ccc(O)c(CO)c1 (stereo not given)	–	inactive
Cc1cccc(-c2nn(C(=S)Nc3ccccc3)cc2-c2ccnc3ccccc23)n1	9.68%	–
C[C@]12CC[C@H](O)CC1=CC[C@@H]1[C@H]2CC[C@]2(C)C(c3cccnc3)=CC[C@H]12	17.6% [at 20 µM]	–
CNC(=O)c1ccc(C)c(-n2c(C)cc(OCc3ccc(F)cc3F)c(Br)c2=O)c1	-12.7%	–
O=S(=O)(N=Cc1c(O)ccc2ccccc12)c1cccs1	-11.6%	–
CCOc1cc(N2CCC(O)CC2)ccc1Nc1ncc2c(n1)N(C)c1ccccc1C(=O)N2C	–	4.29 µM (active)
CS(=O)(=O)c1cccc(CNc2nc(Nc3ccc4c(c3)CCC(=O)N4)ncc2C(F)(F)F)c1	–	24.1 µM (active)
O=C(Nc1cccnc1)N1CCC(Cc2cccc(Oc3ccc(C(F)(F)F)cn3)c2)CC1	-11.9%	–
O=NN(CCCl)C(=O)NCCCl	–	inactive
C[C@H](NC(=O)Cc1cc(F)cc(F)c1)C(=O)N[C@@H]1C(=O)N(C)c2ccccc2-c2ccccc21	–	12.1 µM (active)
CCN(CC)CCCC(C)Nc1nc(C)cc(Nc2ccc3nc(C)cc(N)c3c2)n1 (stereo not given)	9.73%	–
COc1ccccc1-c1cccc(-c2c(O)c3cc(C#N)c(Cl)cc3[nH]c2=O)c1	-16.1% [at 115 µM]	–
NCCCC(N)(C(=O)O)C(F)F (stereo not given)	–	inactive
O=C(c1cc(Cc2n[nH]c(=O)c3ccccc23)ccc1F)N1CCN(C(=O)C2CC2)CC1	–	21.5 µM (active)
CN1CCN(CCCN2c3ccccc3Sc3ccc(C(F)(F)F)cc32)CC1	–	12.2 µM (active) and 7.64 µM (active)
C[C@]12CCC(=O)C=C1CC[C@@H]1[C@@H]2[C@@H](O)C[C@@]2(C)[C@H]1CC[C@]2(O)C(=O)CO	9.84%	–

SMILES	activity change, negative = cytotoxic	Potency
CC(C)(C)OC(=O)CN(Cc1ccc(Cl)cc1)Cc1ccc([N+](=O)[O-])s1	-1.48%	–
O=C(O)COCCN1CCN(C(c2ccccc2)c2ccc(Cl)cc2)CC1 (stereo not given)	–	inactive
Cc1[nH]c(=O)c(C#N)cc1-c1ccncc1	–	inactive
COc1nc(-c2ccc3c(c2)OCO3)n(-c2ccc(NC(=O)CSc3ccccc3)cc2)n1	1.34%	–
Cc1cc2c(F)c(Oc3ncnn4cc(OC[C@@H](C)O)c(C)c34)ccc2[nH]1	–	24.1 µM (active)
Nc1nc2ccc(OC(F)(F)F)cc2s1	-2.25%	–
COc1ccccc1[C@H](c1cccc2ccccc12)[C@@](C)(C#N)C(=O)N1CCC(c2cccc(C(F)(F)F)c2)CC1	–	19.2 µM (active)
N=c1nc(N2CCCCC2)cc(N)n1O	–	inactive
CCOc1cc(C(=O)Nc2ccc(Cl)c(-c3nc4ccccc4[nH]3)c2)cc(OCC)c1OCC	–	5.41 µM (active)
CN(C)c1ccc(C2Nc3ccc4ccccc4c3C3=C2C(=O)CC(C)(C)C3)cc1Br (stereo not given)	-8.78%	–
COc1ccc2c3n(c(=NC(=O)c4cccnc4)nc2c1OC)CCN3	–	0.961 µM (active)
COc1ccc(-c2ccc3c(N4CCOC[C@H]4C)nc(N4CCOC[C@H]4C)nc3n2)cc1CO	-20.4%	–
O=C1CCc2cc(OCCCCc3nnnn3C3CCCCC3)ccc2N1	63.3%	–
Nc1nc2[nH]cc(CCc3ccc(C(=O)N[C@@H](CCC(=O)O)C(=O)O)cc3)c2c(=O)[nH]1	24.2%	–
CNC[C@H](O)c1cccc(O)c1	–	inactive
O=C1CCC(N2C(=O)c3ccccc3C2=O)C(=O)N1 (stereo not given)	–	inactive
O=c1[nH]cnc2[nH]ncc12	–	inactive
NC(=O)c1cnccn1	2.43%	–
CC(C=CC1=C(C)CCCC1(C)C)=CC=CC(C)=CC(=O)O	-13.6%	–
Oc1cccc(-c2nc(N3CCOCC3)c3oc4ncccc4c3n2)c1	–	0.879 µM (active)
